HCMV inh – human cytomegalovirus inhibition. AID 1259415. 4.5% of 410,000 active. HFF cells, HCMV-luciferase reporter, 72 h; active compounds read low. activity change, negative = inhibition, % at 57.5 µM; in the data active means activity change below about -60%; inconclusive means no clear call, values can overlap the other calls; inactive means above about -39%
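Steps: HFFs plated, 16 h 37C; compounds added; HCMV-luciferase added to MOI 1 PFU/cell; 72 h 37C; OneGlo reagent, 5 min room temperature; luminescence read, normalized to controls.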
RE007 growth inh – less growth of the S. pombe RE007 Vpr strain; S. pombe RE007 Vpr strain, BacTiter-Glo ATP luminescence, 24 h; Potency, µM (highest dose often 92.2 µM), hits mostly inhibitors; 0.21% of 360,000 active; AID 651644; active means well fitted falling curve with a large enough effect; inconclusive means small, poorly fitted or top-dose-only effect; inactive means no such curve, though single readings can be large or run the other way; further: nearly all actives have a fitted effect of over 50% in size
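Fission yeast strain RE007, carrying one chromosomally integrated HIV-1 vpr copy, was seeded at OD 0.01 in PMG+AL medium with 23 nL pinned compound. After 24 h at 30 °C and 99% humidity, viability was read by BacTiter-Glo luminescence.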
Tb PYK inh – inhibitors of Trypanosoma brucei pyruvate kinase. Q57TT1. TbPYK enzyme, Kinase-Glo Plus ATP luminescence, 45 min. Potency, µM (top dose mostly 76.8 µM), actives largely listed as inhibitors. 0.12% of 410,000 active. AID 624173; further: nearly all actives have a fitted effect of over 50% in size
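In this concentration-response screen, enzyme-free wells defined baseline while DMSO plates tracked drift. Each reaction combined TbPYK, substrate, compound and 130 uM ADP for 45 min at room temperature. Kinase-Glo Plus luminescence gave the signal.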
FBPA Giardia inh – inhibitors of Giardia lamblia fructose-1,6-bisphosphate aldolase | A8B2U2 | purified Giardia FBPA | Potency, µM (titrated, usually from 59.6 µM), actives largely listed as inhibitors | 0.71% of 290,000 active | AID 2451; further: nearly all actives have a fitted effect of over 55% in size
Target sequence (A8B2U2 whole entry, looked up): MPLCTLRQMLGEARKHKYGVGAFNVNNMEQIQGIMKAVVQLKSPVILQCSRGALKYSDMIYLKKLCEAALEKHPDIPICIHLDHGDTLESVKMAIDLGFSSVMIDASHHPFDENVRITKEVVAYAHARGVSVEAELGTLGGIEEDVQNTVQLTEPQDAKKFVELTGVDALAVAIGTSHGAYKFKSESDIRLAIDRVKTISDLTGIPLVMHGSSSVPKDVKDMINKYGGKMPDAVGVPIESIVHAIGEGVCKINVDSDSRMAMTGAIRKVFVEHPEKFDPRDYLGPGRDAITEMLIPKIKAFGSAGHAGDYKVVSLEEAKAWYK
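40 nM FBPA preincubated 10 min at RT with compound (up to 57.5 uM final), then substrate plus GAPDH/TPI/NAD/arsenate coupling and diaphorase/resazurin added. Fluorescence read after 20 min at RT, 525/598 nm.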
FMDV antiviral – blocks foot and mouth disease virus; FMDV antiviral cell-based qHTS; Potency, µM (highest dose often 57.9 µM), hits mostly inhibitors; 1.2% of 410,000 active; AID 1159524; calls by dose curve; tested in HEK293T cells; further: read-out not given here; nearly all actives have a fitted effect of over 45% in size
Sm TGR inh – S. mansoni TGR enzyme inhibition | Q962Y6 | purified TGR, DTNB reduction, TNB absorbance 405 nm | Potency, µM (series often up to 114 µM), actives largely listed as inhibitors | 3% of 360,000 active | AID 485364; further: nearly all actives have a fitted effect of over 60% in size
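TGR 20 nM + NADPH 100 uM (dispensed conc.), cpd preinc 15 min RT; start with NADPH (500 uM addition) then DTNB (15 mM addition). Kinetic TNB absorbance, 405 nm filter. Four-parameter Hill fit across titration.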
Numbers stand for hits; n = inactive; u = inconclusive; x = no result shown; [ ] = dose if it differs, or a comment. Sampled rows, rich in hits. Any-hit rate of the full collection: about 7.7%. Unless noted, the call rests on the fitted dose curve; in most records, active means well fitted curve in the direction sought with a large enough effect; inconclusive means small, poorly fitted or top-dose-only effect, or another doubt; inactive means no such curve, though single readings can be large; an effect the other way counts as inactive or inconclusive.

SMILES	HCMV inh	RE007 growth inh	Tb PYK inh	FBPA Giardia inh	FMDV antiviral	Sm TGR inh
Cc1ccc2oc(-c3ccc(C)c(NC(=O)c4ccc(-c5ccccc5[N+](=O)[O-])o4)c3)nc2c1	n	x	n	x	n	n
CC(C)(C)C(=O)Nc1c(C(=O)N2CCN(c3ccc(F)cc3)CC2)oc2ccccc12	-82.4	x	n	x	n	n
COc1cc(NC(=O)c2ccc(C)cc2C)ccc1NC(=O)c1cc2ccccc2o1	-82	n	n	n	n	n
COc1ccc(N2C(=O)CC(N3CCC(O)(c4cccc(C(F)(F)F)c4)CC3)C2=O)cc1 (configuration not stated)	n	32µM	n	n	u	40µM
COc1ccc(NC(=O)CSC2=Nc3ccccc3N=C(c3ccc(F)cc3)C2)cc1OC	-102	x	n	x	u	n
CC(C)C(=O)Nc1ccc(Br)cc1Cl	u	n	n	n	n	n
CC1(O)CCN2C(=O)CCc3cccc1c32 (configuration not stated)	-61.2	n	n	x	n	n
COc1cccc(-n2c(SC)nnc2C2CCN(CCC(C)c3ccc(C)o3)CC2)c1 (configuration not stated)	x	x	x	x	n	x
C/C=C/c1ccc(Oc2nnnn2-c2ccc(C(=O)O)cc2)c(OC)c1	n	n	n	n	n	35.5µM
O=C(Nc1ccc(C(=O)OCc2cc(=O)n3c4c(sc3n2)CCCC4)cc1)c1cccc(F)c1	n	x	n	x	n	n
Cc1ccc(-c2nn[nH]n2)o1	n	n	u	n	n	44.7µM
CCn1c(CNS(=O)(=O)c2ccc(Br)cc2)nnc1SC	n	n	n	x	n	3.55µM
Cc1ccc(CNS(=O)(=O)c2cc(C(=O)Nc3cccc(C(F)(F)F)c3)ccc2F)cc1	n	x	n	x	n	n
COc1ccc(OC)c(NC(=O)C2=C(C)C(=O)OC23CCN(C(C)C)CC3)c1	n	x	n	x	n	u
CSc1ccc(Cn2nnc(C(=O)Nc3ccc(C)cc3Cl)c2N)cc1	-78.2	x	n	x	n	n
COC(=O)c1ccc(-c2cccc3c2OC(CNC(=O)/C=C/c2ccc(OC)c(OC)c2)C3)nc1 (configuration not stated)	x	x	x	x	n	x
COc1cccc2c1C(=O)c1c(O)c3c(c(O)c1C2=O)C[C@@](O)(C(C)=O)C[C@@H]3O[C@H]1C[C@H](N)[C@H](O)[C@H](C)O1	-100.1	n[18.4 µM]	n	u	n	n
COc1ccc(OC)c(CN2CCC3(CCC(CNC(=O)c4ccco4)O3)CC2)c1 (configuration not stated)	x	x	x	x	n	x
COc1cccc(C(=O)NC(=S)Nc2ccc(N(C)C)cc2)c1	n	n	n	n	n	16µM
COC1=C(Br)C(=O)c2nc(C)ccc2C1=O	n	n	n	x	39.8µM	x
OCCOCCN1CCN(C2=Nc3ccccc3Sc3ccccc32)CC1	n	n[18.4 µM]	n	n	n	n
CC(=O)c1ccccc1OCC(O)CN1CCN(CCN2C(=O)c3cccc4cccc(c34)C2=O)CC1 (configuration not stated)	-65	n	n	n	28µM	n
COc1cc(NC(=O)c2ccc(Cl)cc2Cl)ccc1-c1cc2ccccc2oc1=O	-91	n	n	n	n	n
COc1ccc(NC(=O)N(C)[C@H]2C[C@H]3c4[nH]c5ccc(-c6ccc(OC)cc6)cc5c4CCN3C[C@H]2[C@H](C)O)cc1	-103.6	n	n	x	n	x
CN[C@H]1C[C@@H](N)[C@H](O)[C@@H](O[C@@H]2O[C@H](CO)[C@H](O)[C@@H]3O[C@]4(O[C@@H]23)O[C@H]([C@@H](N)CO)[C@H](O)[C@@H](O)[C@H]4O)[C@@H]1O	x	x	n	x	x	x
SMILES	HCMV inh	RE007 growth inh	Tb PYK inh	FBPA Giardia inh	FMDV antiviral	Sm TGR inh
C#Cc1ccc([C@@H]2C=C(C(=O)NCc3ccccc3)O[C@H](OCc3ccc(CO)cc3)C2)cc1	n	n	n	n	n	u
COC(=O)C(c1ccccc1)(c1cn(-c2ccccc2)c2ccccc12)C(Nc1ccccc1)c1ccccc1 (configuration not stated)	n	x	x	x	x	x
CCOc1ccc(N2C(=O)CC(N3CCN(c4ccc(F)cc4)CC3)C2=O)cc1 (configuration not stated)	n	n	n	n	n	45µM
COc1ccc(CNc2nc(S(=O)(=O)c3ccccc3)c(Cl)s2)cc1OC	-95	n	n	n	14µM	n
COc1ccccc1/C=C/C=N/NC(=O)c1ccccn1	n	n	n	n	n	n
CCN(CC)C(=O)c1cc(Cl)ccc1NC(=O)c1ccco1	n	n	n	n	n	n
CC12CCC(=O)C=C1CCC1C2C(O)CC2(C)C1CCC21OCC1=O (configuration not stated)	-92	n	n	x	n	x
CC(C)C(=O)NC(Oc1ccccc1Cl)C(Cl)(Cl)Cl (configuration not stated)	n	n	n	n	n	25µM
CCOC(=O)C1=CCN(S(=O)(=O)c2ccc(Br)cc2)C1c1ccc(Br)cc1 (configuration not stated)	n	x	x	x	x	x
CCCCn1c(NC(=O)c2ccccc2)c(C#N)c2nc3ccccc3nc21	-66.7	n	n	u	x	n
Cc1occc1C(=O)NNC(=S)NCc1ccc(Cl)cc1	-69	n	n	n	u	n
S=C1SCN(Cc2ccccc2)CN1Cc1ccccc1	n	n	n	n	n	n
Cc1ccc(-n2nnnc2-c2cnc(-c3cccnc3)nc2C(F)(F)F)cc1	u	n	n	n	22.4µM	n
COc1ccc(CNC(=O)CSc2nnc3c(n2)[nH]c2ccc(F)cc23)cc1	-70.7	n	n	n	n	n
CC(C)[C@H](NC(=O)[C@H](CCC(N)=O)NC(=O)CNC(=O)[C@@H]1CCCN1C(=O)[C@H](Cc1ccc(O)cc1)NC(=O)CN)C(=O)O	x	x	x	n	x	x
N#Cc1cccc(NC(=S)Nc2ccccc2)c1	-67.8	n	n	n	n	50.1µM
CCOc1ccc(NC(=O)N(CCCN2CCOCC2)Cc2cccnc2)cc1	n	n	n	n	n	n
CC1(C)Cc2c(c(-c3ccco3)nc3sc4c(NCCO)ncnc4c23)CO1	-74.6	n	n	n	n	14.1µM
O=S(=O)(c1ccccc1)c1nc(NCc2ccccc2)sc1Cl	-70	n	n	n	n	n
O=C(COC(=O)c1cccc2c1C(=O)c1ccccc1C2=O)NC1CCCCC1	u	n	n	n	u	n
Cn1cnnc1Sc1ccc(C(=O)OCC(=O)Nc2ccccc2)cc1[N+](=O)[O-]	n	n	n	n	u	n
O=C(c1cccc(S(=O)(=O)N2CCc3ccccc3C2)c1)N1CCN(c2ccccc2)CC1	n	n	n	n	u	n
CC(C)Oc1ccccc1-c1nc(SCC(=O)c2ccc(F)cc2)n[nH]1	n	x	n	x	n	n
CC(C)N1CCN(Cc2ccc3c(c2)OCCO3)CC1CCO (configuration not stated)	n	n	n	n	n	u
C=C1CC2COC(=O)C2(Cc2ccc3ccccc3c2)C1 (configuration not stated)	x	x	x	n	u	x
SMILES	HCMV inh	RE007 growth inh	Tb PYK inh	FBPA Giardia inh	FMDV antiviral	Sm TGR inh
CC1(C)CC(=O)C(C=NCCN2CCN(C(=O)Cc3ccc(F)cc3)CC2)=C(O)C1	n	n	n	n	n	u
COc1ccccc1-c1ccc(C(=O)N2CCC(N3CCc4ccccc4C3)CC2)c(N(C)CC2COCCO2)n1 (configuration not stated)	x	x	x	x	n	x
CCOc1cc(-c2ccc(OC(=O)c3ccc(Cl)cc3)c(OC)c2)cc(=O)c2c(C)oc(C)c12	n	x	n	x	u	n
CN(C(=S)Nc1ccc(SC(F)F)cc1)C(c1ccccc1)c1ccccc1	-72.5	n	n	n	n	n
CCc1cccc(NC(=O)C(Cc2ccccc2)NS(=O)(=O)c2ccc3c(c2)c(=O)n(C)c(=O)n3C)c1 (configuration not stated)	n	x	n	x	n	n
CN1CCC(C2(O)c3ccccc3CCc3ccccc32)CC1	u	n	n	n	n	n
